Measurements as given in PubChem BioAssay (NCATS).
Inconclusive results are not listed. A call without a number means that no potency is given here. The source made the active and inactive calls. Calls come from the whole dose curve; as a rule, active = well fitted curve in the direction sought with a large enough effect; inconclusive = small, poorly fitted or top-dose-only effect, or another doubt; inactive = no such curve, though single readings can be large; an effect the other way counts as inactive or inconclusive.

Key:
MKL-2 = test: qHTS assay to identify novel small-molecules to repurpose for Merkel cell carcinoma treatment (AID 1296009); details: MCC and control cell lines, CellTiter-Glo viability, 72 h; series mostly up to 46 µM; note: nearly all actives have a fitted effect of over 60% in size
How it was run: (§1)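 Cells were incubated with compound for 72 hr at 37 degree celsius before CellTiter-Glo addition. Luminescence was normalized with no-cell wells as full cytotoxicity and DMSO as baseline.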

NIH3T3 = test: as above; details: MCC and control cell lines, CellTiter-Glo viability, 72 h; at 44.8 µM (top of the series) unless noted
How it was run: as §1

UISO = test: as above; details: MCC and control cell lines, CellTiter-Glo viability, 72 h; series mostly up to 46 µM
How it was run: as §1

WaGa = test: as above; details: MCC and control cell lines, CellTiter-Glo viability, 72 h; series mostly up to 46 µM
How it was run: as §1

C33A = test: Primary qHTS to identify gynecologic anti-cancer compounds using libraries of approved drugs and bioactive compounds (AID 1345084); details: Gynecologic cancer cell panel viability, ATPlite luminescence, 48 h; series mostly up to 57.5 µM; note: nearly all actives have a fitted effect of over 55% in size
How it was run: (§2)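 Cytotoxicity screen measuring ATP content by luciferase luminescence. Each compound is applied at five concentrations for 48 h at 37 C with 5% CO2.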

CASKI = test: as above; details: Gynecologic cancer cell panel viability, ATPlite luminescence, 48 h; series mostly up to 57.5 µM
How it was run: as §2

Es-2 = test: as above; details: Gynecologic cancer cell panel viability, ATPlite luminescence, 48 h; series mostly up to 57.5 µM
How it was run: as §2

HeLa = test: as above; details: Gynecologic cancer cell panel viability, ATPlite luminescence, 48 h; series mostly up to 57.5 µM
How it was run: as §2

Hek293T = test: as above; details: Gynecologic cancer cell panel viability, ATPlite luminescence, 48 h, control line for the selectivity index; series mostly up to 57.5 µM
How it was run: as §2

CAOV3 = test: as above; details: Gynecologic cancer cell panel viability, ATPlite luminescence, 48 h; series mostly up to 57.5 µM
How it was run: as §2
Potency is the fitted concentration of half-maximal effect.

| Compound | Potency (MKL-2) | outcome (NIH3T3) | Potency (UISO) | Potency (WaGa) | Potency (C33A) | Potency (CASKI) | Potency (Es-2) | Potency (HeLa) | Potency (Hek293T) | Potency (CAOV3) |
| --- | --- | --- | --- | --- | --- | --- | --- | --- | --- | --- |
| CC(C)(C)c1cc(NC(=O)Nc2ccc(-c3cn4c(n3)sc3cc(OCCN5CCOCC5)ccc34)cc2)no1 | inactive | inactive | inactive | inactive | inactive | inactive | inactive | inactive | inactive |  |
| C1=CCOCc2cc(ccc2OCCN2CCCC2)Nc2nccc(n2)-c2cccc(c2)OCC1 | 11.8 µM (active) |  | 11.8 µM (active) | 9.35 µM (active) |  |  |  |  |  |  |
| CC(C)c1ccccc1Cc1cc(C(=O)Nc2ccc(S(=O)(=O)c3ccccc3C(C)(C)C)cc2)c(O)c(O)c1O | inactive |  |  |  |  |  |  |  |  |  |
| COc1cc2ncn(-c3cc(OCc4ccccc4C(F)(F)F)c(C(N)=O)s3)c2cc1OC | inactive |  |  |  |  |  |  |  |  |  |
| O=C(O)c1ccc2c(c1)nc(Nc1cccc(Cl)c1)c1ccncc12 | 5.26 µM (active) | inactive | 4.18 µM (active) |  |  | 35.5 µM (active) |  |  |  |  |
| CCCn1c(=O)c2[nH]c(-c3cnn(Cc4cccc(C(F)(F)F)c4)c3)nc2n(CC)c1=O | inactive | inactive | inactive | inactive | inactive | inactive | inactive | inactive | inactive | inactive |
| CNC(=O)c1ccc(-c2cnc3ncc(Cc4ccc5ncccc5c4)n3n2)cc1F | inactive |  | inactive | inactive | inactive | inactive | inactive | inactive | inactive | inactive |
| Nc1ccccc1NC(=O)c1ccc(CNc2nccc(-c3cccnc3)n2)cc1 | 1.48 µM (active) |  | 2.35 µM (active) | 0.418 µM (active) | 6.31 µM (active) | 8.91 µM (active) | 4.47 µM (active) | 0.891 µM (active) |  |  |
| C=C1C(=CC=C2CCCC3(C)[C@@H]([C@H](C)C=CC=CC(O)(CC)CC)CC[C@@H]23)C[C@@H](O)C[C@@H]1O (some centres not stated) | 14.8 µM (active) |  | inactive | 11.8 µM (active) |  |  |  |  |  |  |
| Cc1c(Cn2c(C)nc3c(C(=O)O)cc(N4CCOCC4)cc32)cccc1C(F)(F)F | inactive |  | inactive | inactive | inactive | inactive | inactive | inactive | inactive |  |
| CC=CC1=C(C(=O)O)N2C(=O)[C@H](NC(=O)[C@H](N)c3ccc(O)cc3)[C@@H]2SC1 | inactive |  | inactive | inactive |  |  |  |  |  |  |
| CN1CCN(c2cc(C(=O)Nc3ccc4c(c3)-c3c(c(C(N)=O)nn3-c3ccc(F)cc3)CC4)c(Cl)cn2)CC1 | 26.4 µM (active) |  | inactive | inactive |  |  |  |  |  |  |
| CCCNC(=O)Nc1ccc(Oc2ncnc3cc(OC)c(OC)cc23)cc1Cl | inactive |  | inactive | inactive | inactive | inactive | inactive | inactive | inactive | inactive |
| Clc1cccc(-c2nnnn2Cc2cccnc2)c1Cl | inactive |  | inactive | inactive | inactive | inactive | inactive | inactive | inactive | inactive |
| Nc1ccccc1NC(=O)c1ccc(CNC(=O)OCc2cccnc2)cc1 | 0.296 µM (active) |  | 2.35 µM (active) | 0.296 µM (active) | 17.8 µM (active) | inactive | 11.2 µM (active) | 10 µM (active) |  |  |
| COc1cc2c(cc1-c1c(C)noc1C)ncc1[nH]c(=O)n([C@H](C)c3ccccn3)c12 | 2.64 µM (active) |  | 14.8 µM (active) | 5.9 µM (active) | inactive | 3.98 µM (active) |  |  | inactive | inactive |
| CCCCCN(CCC12CC3CC(CC(C3)C1)C2)C(=O)NCCCc1ccncc1 | inactive |  | inactive | inactive | inactive | inactive | inactive | inactive | inactive | inactive |
| CC(C)C[C@H](NC(=O)CNC(=O)c1cc(Cl)ccc1Cl)B(O)O | 0.264 µM (active) |  | 0.59 µM (active) | 0.296 µM (active) |  |  |  |  |  |  |
| CN(C)CC=CC(=O)Nc1cc2c(Nc3ccc(F)c(Cl)c3)ncnc2cc1O[C@H]1CCOC1 | 5.26 µM (active) |  | 14.8 µM (active) | 14.8 µM (active) |  |  |  |  |  |  |
| O=C(O)[C@H](Cc1c[nH]c2ccccc12)N1C(=O)c2ccccc2C1=O | inactive |  | inactive | inactive |  |  |  |  |  |  |
| C=C1C(=CC=C2CCC[C@]3(C)[C@@H]([C@H](C)C=C[C@H](C)C(C)C)CC[C@@H]23)C[C@@H](O)C[C@@H]1O | 0.332 µM (active) |  | 8.33 µM (active) | 0.118 µM (active) |  |  |  |  |  |  |
| O=C(NCCS(=O)(=O)c1ccc(C(F)(F)F)cn1)c1ccc(Cl)cc1 | inactive |  | inactive | inactive |  |  |  |  |  |  |
| CC(C)(C)OC(=O)Nc1ccc(-c2cc(C(=O)NCCCCCCC(=O)NO)no2)cc1 | 2.96 µM (active) |  | 10.5 µM (active) | 3.32 µM (active) |  |  |  |  |  |  |
| CN(C)c1nc(Cc2ccc(NC(=O)c3ccc4ccccc4c3)cc2)nc(Cl)c1CC(=O)O | inactive |  | inactive | inactive | inactive | inactive | inactive | inactive | inactive |  |
| CC=C1NC(=O)[C@H]2CSSCCC=C[C@H](CC(=O)N[C@H](C(C)C)C(=O)N2)OC(=O)[C@H](C(C)C)NC1=O | 0.0166 µM (active) |  | 0.0166 µM (active) | 0.0264 µM (active) |  |  |  |  |  |  |
| C#Cc1cccc(Nc2ncnc3cc(OC)c(OCCCCCCC(=O)NO)cc23)c1 | 0.105 µM (active) |  | 2.09 µM (active) | 0.105 µM (active) | 3.55 µM (active) | 6.31 µM (active) | 10 µM (active) | 6.31 µM (active) |  | 7.94 µM (active) |
| CCOc1cc2ncc(C#N)c(Nc3ccc(F)c(Cl)c3)c2cc1NC(=O)C=CCN(C)C | 14.8 µM (active) |  | 2.64 µM (active) | 9.35 µM (active) |  |  |  |  |  |  |
